# Compounds without any hit were thinned out: in the full panel of roughly 83,000, 20% have a hit.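 The test compound was applied at a single concentration to cells in 96-well plates for 48 hours, and percent growth was recorded.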 A number with no mark means an inactive call. The source made the active and inactive calls. How the source made its calls: active means growth percent below 10; inactive means the rest.
# Tested on: MDA-MB-468 breast
# Experiment: NCI-60 one-dose screen, 48 h (100 = growth as untreated, 0 = no growth, -100 = all killed)
# Conditions: 10 µM unless noted
row,Structure (SMILES),growth
1,O=C(CSc1nnc(-c2ccc(Cl)c(Cl)c2)n1-c1ccccc1)Nc1ccc(C(=O)/C=C/c2ccc(Cl)cc2)cc1,98.4%
2,COc1cc(C2N=C(NNc3ccccc3)NC(C)=C2C(C)=O)ccc1O (stereo not drawn),93.3%
3,COc1cccc(C2(C)Nc3ccccc3-c3nc4ccccc4n32)c1 (stereo not drawn),109%
4,CNc1ncc2cc(-c3cc(NC(=O)NCCC(C)(C)C)c(F)cc3C)c(C)nc2n1,52.7%
5,O=C1COCCN1c1ccc(NCc2cn(C(=O)c3ccc(Cl)cc3)c3ccccc23)cc1,-66.6% (active)
6,O=C(Nc1ccc(Cl)cc1)c1cc(-c2ccc(Cl)cc2)c2sc(=O)[nH]c2n1,-3.42% (active)
7,CN1C(=O)N(C)C2(c3ccccc3)OC(=S)NC12c1ccccc1 (stereo not drawn),112%
8,O=C(CSc1ccc(Cl)cc1)Nc1ccc(-c2nc3ccccc3s2)c(Cl)c1,52.1%
9,COC(=O)CNC(=O)C(=O)c1c(O)c(O)c(C(C)C)c2cc(C)c(-c3c(C)cc4c(C(C)C)c(O)c(O)c(C(=O)C(=O)NCC(=O)OC)c4c3O)c(O)c12,15.8%
10,CCOc1cc(Cl)c(C(C)NC(=O)c2cccc(OC)c2)cc1OCC (stereo not drawn),-61.6% (active)
11,O=C(Nc1nc2ccc(C(=O)N3CCN(/C=C/c4ccccc4)CC3)cc2s1)c1ccc(NCCc2ccccc2)c([N+](=O)[O-])c1,22.6%
12,Nc1c(C(=O)Nc2cccc3ccccc23)sc2nc3c(cc12)CCCCCC3,30.7%
13,O=C(O)c1ccnc(Br)c1,91.1%
